Data reported in PubChem BioAssay (NCATS).
Records with an inconclusive call do not appear. Calls of active or inactive are those of the source. Calls follow the shape of the dose curve; as a rule, active = well fitted curve in the direction sought with a large enough effect; inconclusive = small, poorly fitted or top-dose-only effect, or another doubt; inactive = no such curve, though single readings can be large; an effect the other way counts as inactive or inconclusive.

Key:
[1] = Quantitative High-Throughput drug screen in 47 multiple myeloma cell lines against the NCATS MIPE library collection: KHM11_PLB cell viability assay (AID 1918962); also: nearly all actives have a fitted effect of over 35% in size
Procedure, shortened: (§1)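 Approved and investigational drugs from MIPE 4.0 were added by pin tool to 500 cells per well. After 48 hours at 37C, ATP-based CellTiter-Glo luminescence indicated remaining viability.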

[2] = Quantitative High-Throughput drug screen in 47 multiple myeloma cell lines against the NCATS MIPE library collection: JIM3_ECACC cell viability assay (AID 1918963; also: nearly all actives have a fitted effect of over 35% in size)
Procedure, shortened: as §1

[3] = Quantitative High-Throughput drug screen in 47 multiple myeloma cell lines against the NCATS MIPE library collection: JIM1_ECACC cell viability assay (AID 1918964)
Procedure, shortened: (§2)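 Primary qHTS used for cherry-picking: cells at 500/well, library compounds for 48 h (37C, 5% CO2), luminescent ATP assay.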

[4] = Quantitative High-Throughput drug screen in 47 multiple myeloma cell lines against the NCATS MIPE library collection: JJN3_DSMZ cell viability assay (AID 1918966; also: nearly all actives have a fitted effect of over 50% in size)
Procedure, shortened: as §2

[5] = Quantitative High-Throughput drug screen in 47 multiple myeloma cell lines against the NCATS MIPE library collection: H1112_PLB cell viability assay (AID 1918967; also: nearly all actives have a fitted effect of over 30% in size)
Procedure, shortened: as §2

[6] = Quantitative High-Throughput drug screen in 47 multiple myeloma cell lines against the NCATS MIPE library collection: Karpas25_ECACC cell viability assay (AID 1918968; also: nearly all actives have a fitted effect of over 35% in size)
Procedure, shortened: as §2

[7] = Quantitative High-Throughput drug screen in 47 multiple myeloma cell lines against the NCATS MIPE library collection: KMS12BM_JCRB cell viability assay (AID 1918971); also: nearly all actives have a fitted effect of over 35% in size
Procedure, shortened: (§3)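 We plated 500 myeloma cells per well, pinned in MIPE 4.0 compounds, and incubated for 48 hours at 37C. ATP was then quantified with CellTiter-Glo, with DMSO and media-only wells defining 100% and 0%.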

[8] = Quantitative High-Throughput drug screen in 47 multiple myeloma cell lines against the NCATS MIPE library collection: KMS12PE_JCRB cell viability assay (AID 1918972); also: nearly all actives have a fitted effect of over 30% in size
Procedure, shortened: (§4)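 Inhibition of cell viability is measured here. Each line was plated at 500 cells per well, treated with MIPE 4.0 drugs, kept 48 hours at 37C, then assayed for ATP content by CellTiter-Glo luminescence.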

[9] = Quantitative High-Throughput drug screen in 47 multiple myeloma cell lines against the NCATS MIPE library collection: KMS26_JCRB cell viability assay (AID 1918975); also: nearly all actives have a fitted effect of over 45% in size
Procedure, shortened: as §3

[10] = Quantitative High-Throughput drug screen in 47 multiple myeloma cell lines against the NCATS MIPE library collection: MOLP8_DSMZ cell viability assay (AID 1918977); also: nearly all actives have a fitted effect of over 45% in size
Procedure, shortened: (§5)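 ATP-based luminescence (CellTiter-Glo, 5 min RT incubation) quantified surviving cells following two days' treatment with MIPE 4.0 agents at 37 °C, 5% CO2.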

[11] = Quantitative High-Throughput drug screen in 47 multiple myeloma cell lines against the NCATS MIPE library collection: NCIH929_DSMZ cell viability assay (AID 1918978); also: nearly all actives have a fitted effect of over 35% in size
Procedure, shortened: as §5

[12] = Quantitative High-Throughput drug screen in 47 multiple myeloma cell lines against the NCATS MIPE library collection: OCIMY1_PLB cell viability assay (AID 1918979); also: nearly all actives have a fitted effect of over 35% in size
Procedure, shortened: as §5

[13] = Quantitative High-Throughput drug screen in 47 multiple myeloma cell lines against the NCATS MIPE library collection: MM1S_ATCC cell viability assay (AID 1918980); also: nearly all actives have a fitted effect of over 45% in size
Procedure, shortened: as §5

[14] = Quantitative High-Throughput drug screen in 47 multiple myeloma cell lines against the NCATS MIPE library collection: MM1R_ATCC cell viability assay (AID 1918981); also: nearly all actives have a fitted effect of over 35% in size
Procedure, shortened: as §5

[15] = Quantitative High-Throughput drug screen in 47 multiple myeloma cell lines against the NCATS MIPE library collection: KMS27_JCRB cell viability assay (AID 1918970); conditions: KMS27 myeloma cells, CellTiter-Glo ATP viability, 48 h; viability (% of DMSO): at 45.8 µM (top of the series); also: nearly all actives have a fitted effect of over 30% in size
Procedure, shortened: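 Myeloma cells (500 per well) were exposed to MIPE 4.0 compounds for 48 h at 37 °C, 5% CO2; viability was read as ATP luminescence with CellTiter-Glo, normalized to DMSO-only (100%) and media-only (0%) wells.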

[16] = Quantitative High-Throughput drug screen in 47 multiple myeloma cell lines against the NCATS MIPE library collection: INA6_PLB cell viability assay (AID 1918965; also: nearly all actives have a fitted effect of over 55% in size)
Procedure, shortened: as §4

[17] = Quantitative High-Throughput drug screen in 47 multiple myeloma cell lines against the NCATS MIPE library collection: KMS20_JCRB cell viability assay (AID 1918973); also: nearly all actives have a fitted effect of over 45% in size
Procedure, shortened: as §2

[18] = Quantitative High-Throughput drug screen in 47 multiple myeloma cell lines against the NCATS MIPE library collection: KMS21BM_JCRB cell viability assay (AID 1918974); conditions: ATP luminescence, 48 h; viability: at 45.8 µM (top of the series)
Procedure, shortened: as §2

[19] = Quantitative High-Throughput drug screen in 47 multiple myeloma cell lines against the NCATS MIPE library collection: MMM1_PLB cell viability assay (AID 1918976); also: nearly all actives have a fitted effect of over 35% in size
Procedure, shortened: as §5
Potency is read from the fitted curve at half-maximal effect.

Structure (SMILES)	Potency [1]	Potency [2]	Potency [3]	Potency [4]	Potency [5]	Potency [6]	Potency [7]	Potency [8]	Potency [9]	Potency [10]	Potency [11]	Potency [12]	Potency [13]	Potency [14]	Potency [15]	Potency [16]	Potency [17]	Potency [18]	Potency [19]
O=C(O)C=Cc1ccc(Cn2ccnc2)cc1	inactive	inactive	inactive	inactive	inactive	inactive	inactive	inactive	inactive	inactive	inactive	inactive	inactive	inactive	–	–	–	–	–
COc1ccc(Nc2nccc(NCCO)n2)cc1	inactive	inactive	inactive	–	inactive	inactive	–	–	inactive	–	inactive	–	–	–	inactive	–	–	–	–
CC(C)N1[N]C(=C2C=c3cc(O)ccc3=N2)c2c(N)ncnc21	0.0833 µM (active)	0.264 µM (active)	–	0.209 µM (active)	4.18 µM (active)	0.235 µM (active)	0.166 µM (active)	2.35 µM (active)	1.18 µM (active)	0.0833 µM (active)	0.059 µM (active)	–	0.469 µM (active)	0.418 µM (active)	0.209 µM (active)	1.18 µM (active)	0.743 µM (active)	2.09 µM (active)	0.0833 µM (active)
CON=C(C(=O)N[C@@H]1C(=O)N2C(C(=O)O)=C(Cn3ccc(=N)n3CCO)CS[C@H]12)c1csc(N)n1	inactive	inactive	inactive	–	inactive	–	inactive	inactive	inactive	inactive	inactive	–	inactive	inactive	inactive	inactive	–	inactive	–
O=C(Nc1cc2cc[nH]c2cn1)c1ccccc1	7.43 µM (active)	7.43 µM (active)	–	9.35 µM (active)	9.35 µM (active)	8.33 µM (active)	14.8 µM (active)	8.33 µM (active)	11.8 µM (active)	3.72 µM (active)	8.33 µM (active)	–	14.8 µM (active)	7.43 µM (active)	13.2 µM (active)	8.33 µM (active)	9.35 µM (active)	–	–
CN(C)CC[C@H](c1ccc(Cl)cc1)c1ccccn1	inactive	inactive	–	inactive	inactive	inactive	–	–	inactive	–	inactive	–	16.6 µM (active)	–	–	inactive	–	–	–
O=C(O)C[C@H](O)C[C@H](O)C=Cc1c(C2CC2)nc2ccccc2c1-c1ccc(F)cc1	7.43 µM (active)	14.8 µM (active)	0.935 µM (active)	–	13.2 µM (active)	4.69 µM (active)	–	3.72 µM (active)	18.7 µM (active)	4.69 µM (active)	3.72 µM (active)	–	5.26 µM (active)	5.9 µM (active)	3.32 µM (active)	4.18 µM (active)	–	–	–
c1cncc(CN2CCC(n3ncc4c(N5CCOCC5)nc(-c5ccc6[nH]ccc6c5)nc43)CC2)c1	1.66 µM (active)	5.26 µM (active)	–	5.9 µM (active)	13.2 µM (active)	2.35 µM (active)	13.2 µM (active)	–	4.69 µM (active)	2.96 µM (active)	0.332 µM (active)	16.6 µM (active)	5.9 µM (active)	5.9 µM (active)	–	5.9 µM (active)	1.18 µM (active)	inactive	–
CC[C@@]1([C@@H]2O[C@@H]([C@H]3O[C@@](O)(CO)[C@H](C)C[C@H]3C)C[C@H]2C)CC[C@H]([C@]2(C)CC[C@]3(C[C@H](O)[C@@H](C)[C@@H]([C@@H](C)[C@@H](OC)[C@H](C)C(=O)O)O3)O2)O1	0.512 µM (active)	0.229 µM (active)	0.0645 µM (active)	0.257 µM (active)	–	3.23 µM (active)	0.0457 µM (active)	0.0911 µM (active)	0.182 µM (active)	0.204 µM (active)	–	–	0.182 µM (active)	0.229 µM (active)	–	0.257 µM (active)	0.0512 µM (active)	0.144 µM (active)	0.575 µM (active)
CCOC(=O)N1CCN([N+]([O-])=NOc2ccc([N+](=O)[O-])cc2[N+](=O)[O-])CC1	1.48 µM (active)	2.64 µM (active)	–	2.64 µM (active)	1.18 µM (active)	0.469 µM (active)	1.48 µM (active)	8.33 µM (active)	–	2.35 µM (active)	1.32 µM (active)	7.43 µM (active)	1.87 µM (active)	1.18 µM (active)	4.18 µM (active)	2.96 µM (active)	1.18 µM (active)	–	–
CCc1ccc(C(=O)Nc2cc(CN3CCN(C)CC3)cc(C(F)(F)F)c2)cc1C#Cc1cnc2ccnn2c1	9.35 µM (active)	7.43 µM (active)	–	20.9 µM (active)	2.64 µM (active)	8.33 µM (active)	14.8 µM (active)	5.26 µM (active)	16.6 µM (active)	18.7 µM (active)	10.5 µM (active)	16.6 µM (active)	16.6 µM (active)	18.7 µM (active)	5.9 µM (active)	4.69 µM (active)	3.72 µM (active)	–	23.5 µM (active)
